# Results with a measured potency or affinity are listed apart.
# Test system: Klebsiella pneumoniae
# Details: Concentration 32 ug.mL-1; ASSAY_TEST Inhibition of Bacterial Growth; detection method Absorption (OD600); MEDIA CAMHB; plate type 384well; NBS; CORNING #3640; time 18 hr
row,Structure (SMILES),Inhibition
1,O=C(N/N=C1/C[C@@H]2[C@H](COC(c3ccccc3)(c3ccccc3)c3ccccc3)C[C@H](COC(c3ccccc3)(c3ccccc3)c3ccccc3)[C@@H]2C1)c1ccncc1,-5.52%
2,O=C(NN=CC[C@H]1[C@H](CO)[C@@H](O)C[C@H]1O)c1ccncc1,13.38%
3,O=C(NNC(=O)c1cccc([N+](=O)[O-])c1C(=O)O)c1ccncc1,15.09%
4,O=C(ON/N=C/[C@@H]1[C@@H]2C[C@H](Cl)[C@H]1C[C@H]2O)c1ccncc1,14.1%
5,O=C(N/N=C/CCCO)c1ccncc1,3.72%
6,O=C(N/N=C/C[C@@H]1[C@@H](/C=C/[C@@H](O)COc2cccc(Cl)c2)[C@H](O)C[C@@H]1O)c1ccncc1,18.63%
7,COC(=O)CCCCCC[C@@H]1[C@@H](/C=N/NC(=O)c2ccncc2)[C@H](O)C[C@@H]1O,5.87%
8,O=C(N/N=C1\CC[C@@H]2[C@H]1[C@H](OC(=O)c1ccccc1)C[C@@H]2OC(=O)c1ccccc1)c1ccncc1,13.57%
9,O=C(N/N=C/[C@@H]1C[C@H](CO)[C@@H]2CCC[C@@H]21)c1ccncc1,17.88%
10,COC(=O)C[C@H]1[C@H](/C=N\NC(=O)c2ccncc2)[C@@H](O[Si](C)(C)C(C)(C)C)C[C@@H]1Cl,21.45%
11,O=C(N/N=C/C[C@@H]1[C@@H](/C=C/[C@@H](O)COc2ccccc2)[C@H](O)C[C@@H]1O)c1ccncc1,13.01%
12,COC(=O)CCCCCC[C@@H]1[C@@H](/C=N/NC(=O)c2ccncc2)[C@H](OC(=O)c2ccccc2)C[C@@H]1O,15.74%

# From ChEMBL document CHEMBL4513156, “CO-ADD screening of NCPRI (Romania) compounds”
